Values joined by “and” are separate entries in the source; they are usually repeats but may differ in a detail not shown here. Equal entries are not always repeated. Out of some 16,000 compounds screened, about 4,000 (25%) were called active. Another 26% or so got no clear call; they are omitted. Calls come from the whole dose curve; as a rule, active = well fitted curve in the direction sought with a large enough effect; inconclusive = small, poorly fitted or top-dose-only effect, or effect the other way; inactive = no such curve, though single readings can be large or run the other way. Only a sample is shown. A structure can be active in one record and inactive in another.
biological target: Cytochrome P450 2C9 (Homo sapiens) (UniProt P11712); assay: Cytochrome panel assay with activity outcomes; conditions: recombinant CYP, pro-luciferin dealkylation, luminescence, p450-cyp2c9; series mostly up to 57.1 µM; activity, negative = inhibition: at the top concentration
% is set by controls: 0 for no effect and ±100 for the full control effect.

Cytochrome P450 2C9 (Homo sapiens), sequence (P11712 whole entry, looked up): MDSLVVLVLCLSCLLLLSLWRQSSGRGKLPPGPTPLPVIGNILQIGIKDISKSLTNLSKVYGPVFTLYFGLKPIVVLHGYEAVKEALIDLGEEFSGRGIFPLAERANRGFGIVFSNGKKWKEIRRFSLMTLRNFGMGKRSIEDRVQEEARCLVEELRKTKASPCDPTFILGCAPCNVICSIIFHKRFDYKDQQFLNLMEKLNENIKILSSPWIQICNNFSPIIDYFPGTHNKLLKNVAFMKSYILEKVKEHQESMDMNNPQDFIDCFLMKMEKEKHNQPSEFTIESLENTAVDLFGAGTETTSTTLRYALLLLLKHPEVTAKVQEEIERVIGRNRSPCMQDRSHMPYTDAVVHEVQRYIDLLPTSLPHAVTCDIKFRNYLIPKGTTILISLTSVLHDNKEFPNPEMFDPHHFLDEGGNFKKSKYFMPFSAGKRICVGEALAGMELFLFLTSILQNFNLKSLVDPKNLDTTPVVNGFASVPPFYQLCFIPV

AC50, active:
CCOC(=O)c1cnn(-c2nc(-c3ccc(F)cc3)cs2)c1C(F)(F)F 12600 nM
CCOC(=O)c1cnn(-c2nc(-c3cccc(F)c3)cs2)c1C(F)(F)F 2240 nM
O=c1c2ccccc2nnn1CSc1ccc2c(c1)OCCO2 7940 nM
Cc1ccc(C(=O)/C=C/c2c[nH]c3ccccc23)cc1 2820 nM
CSc1nsc(SCc2ccc(Cl)cc2)n1 355 nM
COC(=O)c1c(-n2c(C)cc(C=O)c2C)sc2c1CCCC2 1120 nM
Cc1sc(N/N=C/c2cccnc2)nc1-c1ccccc1 355 nM
COc1cc([C@H]2c3cc4c(cc3[C@@H](O)[C@@H]3COC(=O)[C@H]23)OCO4)cc(OC)c1OC 6310 nM
Cn1cc([N+](=O)[O-])c(C(=O)Nc2cc(Oc3cccnc3)cc([N+](=O)[O-])c2)n1 5620 nM
CCC/C=C(\CCC)C(NS(=O)(=O)c1cccc2cccnc12)c1ccc(C(=O)OC)cc1 (stereo not given) 1580 nM
CCC/C=C(\CCC)C(NS(=O)(=O)c1cccc2cccnc12)c1ccc(-c2ccccc2)cc1 (stereo not given) 2000 nM
O=[N+]([O-])c1ccc(S(=O)(=O)Cc2ccccc2)c2nonc12 316 nM
Cc1cc(OCCn2cc(/C(N)=N/O)c3ccccc32)ccc1Cl 12600 nM
Cc1csc(NC(=O)Cc2c[nH]c3ccccc23)n1 12600 nM
CC1(C)Cc2c(C#N)c(SCc3ccccc3)nc(N3CCOCC3)c2CO1 708 nM
COC(=O)C(Cc1ccc(OC(=O)c2ccc(C(F)(F)F)cc2)cc1)N1Cc2ccccc2C1=O (stereo not given) 8910 nM
COC(=O)C(Cc1ccc(OC(=O)c2ccc(Cl)cc2)cc1)N1Cc2ccccc2C1=O (stereo not given) 3160 nM
COC(=O)C1=C(C)NC2=C(C(=O)CCC2)C1c1cn(Cc2ccc(Cl)cc2Cl)nc1-c1ccccc1 (stereo not given) 1000 nM
C/C(=N\NC(=S)Nc1cccc(C)c1)c1ccccc1 6310 nM
Cc1cccc(NC(=S)NC(=O)CCc2ccccc2)c1 7940 nM
S=C(NCc1ccco1)N1CCN(C(c2ccccc2)c2ccccc2)CC1 3160 nM
O=C1C2ON(c3ccccc3)C(c3ccncc3)C2C(=O)N1c1ccccc1 (stereo not given) 398 nM
CCCC(C(=O)Nc1nccs1)c1ccccc1 (stereo not given) 12600 nM
CC(=O)OCCCN1c2ccccc2Nc2nnc(-c3ccccc3)cc21 1780 nM
Cc1ccc(SCCNC(=O)c2ccc(C)c(S(=O)(=O)Nc3ccccc3C)c2)cc1 4470 nM
Cc1ccccc1NS(=O)(=O)c1cc(C(=O)Nc2cccc(N(C)S(C)(=O)=O)c2)ccc1C 794 nM
Cc1ccc(SCc2ccc(C(=O)NCc3ccncc3)cc2)cc1 12.6 nM
Cc1ccc(SCCNC(=S)Nc2ccc(C)c(C)c2)cc1 12600 nM
Cc1ccc(SCCNC(=O)c2ccccc2)cc1 17800 nM
O=C1NC(c2cccc([N+](=O)[O-])c2)=CCN1c1ccccc1O 1000 nM
Cc1c(-c2ccc(F)cc2)nc(N)c(C#N)c1-c1cccs1 1580 nM
CSc1nc(N)nc(-c2cccs2)c1C#N 7080 nM

AC50, inactive:
COc1ncc2nc(-c3cc(F)cc(F)c3)c(=O)n(-c3ccccc3)c2n1

AC50, inactive and 7.94 µM (active):
O=C(Nc1cc(C(=O)Nc2ccc(S(=O)(=O)O)cc2S(=O)(=O)O)cc(C(=O)Nc2ccc(S(=O)(=O)O)cc2S(=O)(=O)O)c1)Nc1cc(C(=O)Nc2ccc(S(=O)(=O)O)cc2S(=O)(=O)O)cc(C(=O)Nc2ccc(S(=O)(=O)O)cc2S(=O)(=O)O)c1

activity, negative = inhibition, inactive:
O=C(Nc1cc2ccccc2oc1=O)C1CCCCC1 -15.2%
CCc1cc2c(nc1CC)CCN(CC/C(C)=N/OC[C@@H](O)COCc1ccco1)C2 17.1% [at 11.4 µM]
CC(C)OC(=O)c1cccc(C(=O)Oc2ccc(Br)cc2)n1 -23.1%
Cc1nc2cnc(Nc3ccccc3)nc2n(Cc2cccs2)c1=O -13%
CN(C)c1ncc2nc(-c3cccc(C#N)c3)c(=O)n(C[C@H]3CCCO3)c2n1 -10.1%
COc1ccc2cc(CCC(C)=O)ccc2c1 -16.9% [at 25.6 µM]
Cc1ccccc1OCC(=O)NC(=S)Nc1ccc(Br)c(C)n1 -24.6%
CCOc1ccc(/C(O)=C2\C(=O)C(=O)N(CCOCCO)C2c2ccccc2OC)cc1 (stereo not given) -28.2%
Cc1noc(C)c1-c1nc(N2CCN(C)CC2)c2ccccc2n1 1.84% [at 2.29 µM]
CCN1C(=O)[C@H]2[C@H]3[C@H](O)[C@H](O)C/C(=N/O[C@@H](C)c4cn([C@H](CO)Cc5ccccc5)nn4)[C@@H]3CC[C@@H]2C1=O -13.4% [at 11.4 µM] and 2.69% [at 11.4 µM]
Cc1noc(C)c1-c1ccc2ncnc(NC3CCNCC3)c2c1 14.5% [at 2.29 µM]
CCOC(=O)N1CCN(C(=O)c2ccc(Cl)c(S(=O)(=O)N3CCOCC3)c2)CC1 -23.4%
COc1cc(C(=O)Nc2ccc3c(c2)OCCO3)c(-n2cnnn2)cc1OC -8.95%
O=C(O)[C@H](/C=C\c1ccccc1)c1ccccc1 -17.8% [at 11.4 µM]
c1ccc(Nc2ncnc3ccc(-c4ccoc4)cc23)cc1 1.19% [at 2.29 µM]
CO[C@@H]1COC(=O)CC=C[C@@H](C)[C@@H]2C=C[C@@H](O)[C@@H](COC(=O)C/C=C\[C@H]1C)O2 -2.62% [at 11.4 µM]
O=C(O)[C@@H]1[C@@H]2C[C@H]([C@@H](Br)[C@H]2N2C(=O)CCC2=O)[C@@H]1C(=O)O 8.14% [at 11.4 µM]
CN1CCCC2(CCN(C(=O)c3cnccn3)CC2)C1 15.7%
C/C(=N\O)c1cccc[n+]1Cc1ccccc1 -0.751% [at 11.4 µM]
COCC(=O)N1CCC2(CC1)CCN(c1cccc(-c3ccccc3)c1)CC2 -12.7%
N#Cc1cccc(NC(=O)N2CC3(CCN(C(=O)c4ccco4)CC3)C2)c1 -15.6%
Cc1cc(NC(=O)NC(=O)c2ccc(F)cc2F)n[nH]1 2.2%
CC(C)(C)N1C(=O)[C@@H]2[C@H]3C(=CC[C@H]2C1=O)C(=O)[C@H]1O[C@H]1[C@H]3O 4.81% [at 11.4 µM]
CCCN1CNC(=S)N(c2cccc(C)c2C)C1 16.7%
CCC/C=C(\CCC)C(NS(=O)(=O)c1ccc(C(F)(F)F)cc1)c1ccc(-c2ccccc2)cc1 (stereo not given) -29.2%
CC(=O)NCCNc1ncnc2ccc(-c3ccoc3)cc12 6.33% [at 2.29 µM]
Cn1c(SCc2nc3ccccc3n2CCO)nc2ccccc21 -20.4%
COc1cccc(-c2cc(NCc3cccnc3)ncn2)c1 -28.7% [at 2.29 µM]
Cc1c(Cl)cccc1NC(=O)CC1NCCNC1=O (stereo not given) -4.3%
C[N+](C)(CCCOc1ccccc1)c1ccccc1 -28.1% [at 25.6 µM]
COC(=O)N1CCC[C@@]2(CCN(C(=O)Nc3ccccc3)C2)C1 0.884%
O=S(=O)(O)[C@@H](CO)c1ccccc1 (tested in a mixture with another compound) -2.54% [at 11.4 µM]
Cc1cccc(CNc2ncncc2-c2ccc(C(=O)N(C)C)cc2)c1 2.16% [at 2.29 µM]
Cc1noc(C)c1-c1nccc(NCc2cccnc2)n1 3.9% [at 2.29 µM]
O=S(=O)(c1ccccc1)N1CCC2(CC1)CN(Cc1nccs1)C2 16%
COC(=O)C(Cc1c[nH]c2ccccc12)NC(=O)C(C)C (stereo not given) -33.5%
O=C(/C=C/Nc1ccccc1)c1ccc(Oc2ncccn2)cc1 19%
Nc1ncnc2c([C@@H]3O[C@@H](CO)[C@H](O)[C@@H]3O)nsc12 -6.07% [at 11.4 µM]
CN1CCN(c2ncc3nc(-c4ccccc4)c(=O)n(Cc4ccc(F)cc4)c3n2)CC1 -26.1%
CCN(CC)c1ccc(N2C(=O)/C(=C/c3cccnc3)SC2=S)cc1 -19.1%
COc1ccccc1CN1CCC2(CC1)CCN(C(=O)c1cccn1C)CC2 8.97%
Cn1c(C[C@@H](O)c2nc3ccccc3n2C)nc2ccccc21 5.4% [at 11.4 µM]
O=C(c1c(O)c2ccc(Cl)cc2[nH]c1=O)C1CC1 -5.08%
COc1ccc(CC(=O)NCCN2CCCC2)cc1 8.79%
C=CCn1c(-c2cccn(Cc3ccccc3)c2=O)n[nH]c1=S -28.8%
OC[C@@H](O)CNc1ncnc2ccccc12 23.8% [at 11.4 µM]
N#Cc1ccc(C(=O)Nc2ccc(N3CCN(C(=O)c4ccco4)CC3)cc2)c(F)c1 -19.7%
Cn1cc(-c2nc3cncnc3n(Cc3ccc(F)cc3)c2=O)c2ccccc21 7.71%
CC(C)(C)C(=O)[C@H]([C@@H](c1ccccc1)N1CCOCC1)N1CCOCC1 3.46% [at 11.4 µM]
O=c1cc(CSc2nnc(-c3cccnc3)n2-c2ccccc2F)nc2sccn12 -21.9%
CN(C)CCn1c(CO)nc2c1c(=O)n(C)c(=O)n2C 0.0092% [at 11.4 µM]

Source: PubChem BioAssay AID1851 (National Center for Advancing Translational Sciences (NCATS), 2009)
